# Screening results deposited in PubChem by The Scripps Research Institute Molecular Screening Center.
# CHRM1 PAM: human CHRM1 positive allosteric modulation; AID 588819; P11229; CHO-K1 hM1, Fluo-8 calcium fluorescence, ACh EC20; 0% = ACh EC20, 100% = maximal ACh; hit rate 0.088% among 360,000; activation, % at 3 µM; in the data active = activation above about 19%, passing the limit was not always enough
# Target sequence (P11229 whole entry, looked up): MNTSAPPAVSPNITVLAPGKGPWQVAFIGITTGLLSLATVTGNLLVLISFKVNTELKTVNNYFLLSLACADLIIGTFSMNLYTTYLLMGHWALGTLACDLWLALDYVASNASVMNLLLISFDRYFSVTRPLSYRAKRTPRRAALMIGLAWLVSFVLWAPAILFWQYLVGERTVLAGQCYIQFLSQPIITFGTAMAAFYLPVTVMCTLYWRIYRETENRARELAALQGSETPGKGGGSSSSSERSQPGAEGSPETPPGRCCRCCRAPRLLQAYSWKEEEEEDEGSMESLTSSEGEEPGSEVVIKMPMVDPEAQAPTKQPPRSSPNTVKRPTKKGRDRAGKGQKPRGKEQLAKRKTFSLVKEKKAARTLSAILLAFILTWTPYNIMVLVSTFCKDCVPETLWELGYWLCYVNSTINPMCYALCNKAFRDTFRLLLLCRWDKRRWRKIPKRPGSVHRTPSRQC
# M1 antag: blocks human M1 muscarinic receptor | CHO-K1 hM1, Fluo-8 calcium fluorescence, ACh EC80 antagonist | P11229 | hit rate 1.3% among 360,000 | inhibition, % at 3 µM;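 active = percent inhibition above its own plate's cutoff, namely the mean of that plate's compound wells plus 3 SD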;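 note: peak over basal fluorescence ratio during 140 s after agonist addition; 0% = ACh EC80 plus DMSO and 100% = DMSO alone without agonist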
# CHO-K1 Ca PAM: M1 PAM counterscreen hit in parental CHO-K1 cells; activation, % at 3 µM; ATP EC20, Fluo-8 calcium fluorescence; 0% at ATP EC20, 100% at ATP max; hit rate 0.02% among 360,000;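 active = activation above the run cutoff, the mean activation of all test compounds plus 3 SD, cut at about 40% in these data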;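 note: peak over basal fluorescence ratio in a 140 s read after ATP addition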
# M1 ag parental: nonselective activator or artifact in parental CHO-K1 cells; hit rate 0.48% among 360,000; Fluo-8 calcium fluorescence; scaled to maximal ATP response, vehicle zero; activation, % at 3 µM; in the data active = activation above about 15%;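 note: untransfected CHO-K1 host cells lacking M1 receptor as counterscreen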
# CHO-K1 Ca antag: nonselective inhibitor or artifact in parental CHO-K1 cells | ATP-induced calcium, Fluo-8 fluorescence | inhibition, % at 3 µM | hit rate 0.6% among 360,000;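 active = inhibition above a per-plate cutoff, the plate's mean sample inhibition plus 3 SD, cut at about 24% in these data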;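 note: 0% = DMSO plus EC80 ATP and 100% = DMSO alone without ATP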
# M1 ag: activates human CHRM1 receptor. CHO-K1 hM1, Fluo-8 calcium fluorescence, agonist mode; 0% DMSO, 100% acetylcholine EC100. activation, % at 3 µM. hit rate 0.33% among 360,000. AID 588814;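 active = activation above the run's mean compound activation plus 3 SD, cut at about 16% in these data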;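 note: peak over basal fluorescence ratio within a 140 s kinetic read after compound addition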
# Active calls of the source: *; + = active, no number. Shown are actives, neighbours in structure and some others; about 2.3% of the full set was active somewhere.
SMILES,CHRM1 PAM,M1 antag,CHO-K1 Ca PAM,M1 ag parental,CHO-K1 Ca antag,M1 ag
Cn1cccc1CC(=O)N/N=C/C=C/c1ccco1,1,-9,6,0,-13,-1
CN(C(=O)c1cccc(NC(=O)Cc2ccc(NC(=O)C3CCN(C(=O)CCc4ccccc4)CC3)cc2)c1)C1CC1,11,-18,23,1,-20,-9
CCNC(=O)C1(c2ccccc2)CCCC1,10,-12,15,0,-16,0
O=C(Nc1ccc2nc(SCc3ccc(Cl)cc3)sc2c1)c1ccccc1C(=O)N1CCOCC1,-9,29*,6,3,11,-2
CCCC(=O)c1ccc(N2CCN(C(=O)c3cccs3)CC2)c(F)c1,-23,42*,-11,15*,11,-3
CCN(C(=O)CSc1nc2cc(C(=O)OC)ccc2c(=O)n1Cc1ccco1)c1cccc(C)c1,11,1,-5,-1,26*,0
O=C(Nc1ccc(Oc2ccccc2)cc1)c1csc([C@H]2C[C@H](O)[C@@H](CO)O2)n1,-16,32*,-5,14,1,3
CCN(CC)CCN(C)Cc1nc(C(c2ccccc2)c2ccccc2)no1,-30,75*,6,0,-5,-8
CC1(C)CC(=O)C=C(NCCN2CCN(C(=S)NC3CCCCC3)CC2)C1,2,-4,7,1,6,-7
COc1ccccc1N1CCN(C(=O)c2ccc(N(C)S(=O)(=O)c3ccccc3)cc2)CC1,-4,5,11,6,-1,-5
O=C(Nc1ccc(N2CCCC2)cc1)c1cc(Br)ccc1Cl,-28,53*,-10,0,2,-8
CC(=O)N1CCc2cc(S(=O)(=O)NCCC(=O)NCCc3ccc(Cl)cc3)ccc21,-5,7,1,16*,-2,0
CC(=O)Nc1c(Nc2ccccc2)c2ccccc2oc1=O,12,-4,6,15*,18,-7
CC1(C)Cc2c(sc(NC(=O)Cc3ccccc3)c2C#N)CO1,9,-14,3,1,1,-3
COc1ccc(/C=N/NC(=O)c2nnn(-c3nonc3N)c2-c2cccs2)cc1OC,-1,0,-2,6,2,0
CCN1C(=O)S/C(=C/c2c(OCc3ccc(C(=O)O)cc3)ccc3ccccc23)C1=O,16,0,19,2,-10,29*
N#Cc1cccc(NC(=O)c2cc(C3CCCCN3C(=O)c3cccs3)on2)c1 (stereo not drawn),-1,-13,1,3,0,-4
CC(SCc1ccccc1)C(=O)Nc1ccc(F)cc1 (stereo not drawn),4,1,15,1,-13,-4
COc1c(C)cc(C(=O)C2CCCN(Cc3cccc4nccnc34)C2)cc1C (stereo not drawn),-29,42*,4,1,-8,-12
CCN(c1ccc(NS(=O)(=O)c2cc(Cl)ccc2Cl)cc1)C(C)C,-26,76*,14,0,-13,-13
COc1ccc(S(=O)(=O)NCC(=O)NCCc2ccc(OC)c(OC)c2)cc1,15,-21,18,2,-5,0
O=C(Nc1ccc(Oc2cccnc2)cc1)C1CCN(Cc2cccc(Cl)c2)CC1,0,-1,13,7,-3,-4
COCCNC(=S)N(CCCO)Cc1cc2cc3c(cc2[nH]c1=O)OCCO3,-7,16,-20,0,26*,-2
Nc1sc(-c2ccccc2)n[n+]1Cc1cccc2cccnc12,-25,66*,8,8,-4,-3
N#CC(C#N)=C1C=C2C=C(N3CCOCC3)CCC2CC1 (stereo not drawn),-25,58*,-14,65*,23,124*
O=c1c(/C=C(\O)c2ccccc2)nc2ccccc2n1-c1ccccc1,-9,19,13,3,1,22*
Fc1ccc(-[n+]2nc(Nc3ccccc3)sc2-c2c(Cl)cccc2Cl)cc1,-20,22,2,15*,-7,-2
Cc1ccc(NS(=O)(=O)c2ccc(-n3cccn3)cc2)cc1Cl,2,-4,3,2,0,-3
